Records with an inconclusive call do not appear. A call without a number means that no potency is given here. Calls of active or inactive are those of the source. Unless noted, calls come from the whole dose curve; as a rule, active = well fitted curve in the direction sought with a large enough effect in the repeat runs; inconclusive = weak or mixed curves; inactive = no such curve, though single readings can be large; an effect the other way counts as inactive or inconclusive.
Key:
[1] = qHTS assay to identify small molecule antagonists of the androgen receptor (AR) signaling pathway using the MDA cell line in the presence of 0.5 nM R1881 - cell viability counter screen (AID 1259242); settings: MDA-kb2 viability, CellTiter-Fluor protease fluorescence, 16 h; series mostly up to 92.4 µM; note: nearly all actives have a fitted effect of over 45% in size
How it was run: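 Cells seeded at 3,000/well and allowed 5 hr at 37C, 0% CO2 before compound transfer and R1881 (0.5 nM final) addition; 16 hr later, live-cell protease fluorescence indicated cytotoxicity.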

[2] = target: Estrogen receptor (Homo sapiens) (UniProt P03372); assay: qHTS assay to identify small molecule antagonists of the estrogen receptor alpha (ER-alpha) signaling pathway using the BG1 cell line in the presence of 0.1 nM 17-beta-estradiol (AID 1259244); settings: VM7Luc4E2 (BG1) ERE-luciferase, antagonist mode, 0.1 nM E2, 22 h; series mostly up to 92.4 µM; note: nearly all actives have a fitted effect of over 50% in size
How it was run: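 Luciferase signal from VM7Luc4E2 ERE-reporter cells, co-dosed with test compound and 0.1 nM final 17beta-estradiol for 22 h, read with ONE-Glo.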

[3] = qHTS assay to identify small molecule HDAC inhibitors (AID 1259364); settings: HCT-116 HDAC-Glo I/II luminescence, 2 h; series mostly up to 92.4 µM;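 note: wild-type HCT-116 cells with endogenous class I/II HDAC activity; top concentration of the series differs between compounds; nearly all actives have a fitted effect of over 45% in size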
How it was run: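 HCT-116 wt cells, 1,500/well, overnight attach. Compounds (DMSO) 2 h, 37 °C. HDAC-Glo I/II, 30 min RT. Luminescence.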

[4] = qHTS assay to identify small molecule HDAC inhibitors - cell viability counter screen (AID 1259365); settings: HCT-116 viability, CellTiter-Glo ATP luminescence, 2 h; series mostly up to 92.4 µM; note: nearly all actives have a fitted effect of over 50% in size
How it was run: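 Wild-type HCT-116 cells were seeded at 1,500 per well, incubated overnight at 37 C, then exposed to compounds in DMSO for 2hr. Viability was read by CellTiter-Glo luminescence after 30min at room temperature.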

[5] = qHTS assay to identify small molecule agonists of the sonic hedgehog signaling (Shh) pathway - cell viability counter screen (AID 1259366); settings: NIH/3T3 Gli1-Luc viability, CellTiter-Fluor, 24 h; series mostly up to 92.4 µM; note: nearly all actives have a fitted effect of over 50% in size
How it was run: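 NIH/3T3-derived 3T3 Gli1-Luc cells (stable Gli1-responsive firefly luciferase reporter) were seeded, rested 4 hr at 37 C/5% CO2, then exposed to compounds in DMSO for 24 hr; viability was read by CellTiter-Fluor fluorescence in the same wells.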

[6] = qHTS assay to identify small molecule antagonists of the sonic hedgehog signaling (Shh) pathway - cell viability counter screen (AID 1259367); settings: NIH/3T3 Gli1-Luc viability, CellTiter-Fluor, 24 h; series mostly up to 92.4 µM; note: nearly all actives have a fitted effect of over 55% in size
How it was run: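 Tox21 library chemicals were tested on a Gli1-Luc NIH/3T3 clone (2,000 cells/well) stimulated by conditioned medium; viability was quantified as fluorescence from CellTiter-Fluor reagent added at 23 hr.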

[7] = qHTS assay to identify small molecule agonists of the sonic hedgehog signaling (Shh) pathway (AID 1259368; calls by dose curve; note: nearly all actives have a fitted effect of over 15% in size); settings: NIH/3T3 Gli1-Luc reporter, luciferase, 24 h; series mostly up to 92.4 µM
How it was run: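 Following a 24 hr incubation with DMSO-dissolved compounds at 37 C, 5% CO2, Gli1-Luc NIH/3T3-derived cells received luciferase reagent for 30 min at room temperature prior to luminescence measurement.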

[8] = qHTS assay to identify small molecule antagonists of the sonic hedgehog signaling (Shh) pathway (AID 1259369; calls by dose curve; note: nearly all actives have a fitted effect of over 45% in size; note: potency is the fitted concentration of half-maximal effect); settings: NIH/3T3 Gli1-Luc reporter, Shh antagonist, luminescence 24 h; series mostly up to 92.4 µM
How it was run: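 Read-out is luminescence from a firefly luciferase gene controlled by the Gli1 response element, in 3T3Gli1-Luc cells pre-incubated 4hr then exposed to compounds and conditioned medium for 24hr.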

Sequence of Estrogen receptor (Homo sapiens) (P03372 whole entry, looked up): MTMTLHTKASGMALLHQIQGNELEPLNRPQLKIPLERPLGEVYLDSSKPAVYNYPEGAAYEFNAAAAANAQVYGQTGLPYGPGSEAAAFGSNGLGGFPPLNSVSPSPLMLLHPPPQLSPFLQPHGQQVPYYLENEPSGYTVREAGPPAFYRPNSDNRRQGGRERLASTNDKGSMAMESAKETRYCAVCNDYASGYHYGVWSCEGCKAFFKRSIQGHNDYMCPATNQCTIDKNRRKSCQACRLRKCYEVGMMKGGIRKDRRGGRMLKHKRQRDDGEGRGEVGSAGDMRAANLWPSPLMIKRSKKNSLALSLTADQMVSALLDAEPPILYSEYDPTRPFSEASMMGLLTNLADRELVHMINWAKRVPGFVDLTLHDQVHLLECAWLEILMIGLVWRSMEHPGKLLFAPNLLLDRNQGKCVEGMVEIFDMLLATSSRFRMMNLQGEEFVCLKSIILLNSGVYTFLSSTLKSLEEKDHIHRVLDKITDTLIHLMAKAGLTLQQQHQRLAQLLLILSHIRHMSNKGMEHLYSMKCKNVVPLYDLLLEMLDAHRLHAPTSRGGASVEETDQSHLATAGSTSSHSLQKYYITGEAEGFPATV

| Structure (SMILES) | Potency [1] | Potency [2] | Potency [3] | Potency [4] | Potency [5] | Potency [6] | Potency [7] | Potency [8] |
| --- | --- | --- | --- | --- | --- | --- | --- | --- |
| NC(=S)c1c(Cl)cccc1Cl | inactive | inactive | inactive | inactive | inactive | inactive | inactive | inactive |
| C=CCOCC1CO1 (centres undefined) | inactive | inactive | inactive | inactive | inactive | inactive | inactive | inactive |
| O=C(O)c1cc(I)cc(I)c1I | inactive | inactive | inactive | inactive | inactive | inactive | inactive | inactive |
| COC(=O)Cc1ccccc1 | inactive | inactive | inactive | inactive | inactive | inactive | inactive | inactive |
| OCC1CO1 (centres undefined) | inactive | inactive | inactive | inactive | inactive | inactive | inactive | inactive |
| CC(Oc1cc(Cl)c(Cl)cc1Cl)C(=O)O (centres undefined) | inactive | inactive | inactive | inactive | inactive | inactive | inactive | inactive |
| CCCSP(=S)(OCC)Oc1ccc(SC)cc1 (centres undefined) | inactive | inactive | inactive | inactive | inactive | inactive | inactive | 61.1 µM (active) |
| CC(C)(C#N)C(C)(C)C#N | inactive | – | inactive | inactive | inactive | inactive | inactive | – |
| N#CC(C#N)=C(C#N)C#N | inactive | inactive | – | inactive | – | – | inactive | 14.3 µM (active) |
| CCCCCCCCCCCCN(C)C | inactive | inactive | inactive | – | inactive | inactive | inactive | inactive |
